PLK1 PBD inh: blocks phosphopeptide binding to human PLK1 polo-box domain. Plk1 PBD binding of FITC phosphopeptide, fluorescence polarization. AID 720504. P53350. Potency, µM, inactives show max response, negative = inhibition, most hits filed as inhibitors. 2.8% of 360,000 active; note: potency is the fitted concentration of half-maximal effect; series mostly up to about 57 µM; % is set by controls: 0 for no effect and ±100 for the full control effect; nearly all actives have a fitted effect of over 65% in size
PI5P4Ka inh: blocks human PI5P4K alpha kinase activity; P48426; PI5P4Kalpha enzyme, ADP-Glo luminescence, 60 min; hits give low values; max response, %; 1.2% of 330,000 active; AID 652105; active = max response of -50% or lower; inconclusive = between -30% and -50%; inactive = -30% or higher; note: value at the top dose of about 77 µM; % is set by controls: 0 for no effect and ±100 for the full control effect
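Enzyme plus substrate dispensed, test compounds pinned in, then ATP (5 microM final) added. After 60 min at RT, ADP-Glo reagent 1 for 45 min and reagent 2 for 30 min preceded luminescence imaging.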
FEN1 inh: inhibitors of human flap endonuclease 1. 0.35% of 390,000 active. P39748. Potency, µM (titrated, usually from 114 µM), inactives show at the highest dose activity change, negative = inhibition, usual class: inhibitors. Recombinant FEN1 flap cleavage, fluorescence, 15 min; note: potency is the fitted concentration of half-maximal effect; % is set by controls: 0 for no effect and ±100 for the full control effect; nearly all actives have a fitted effect of over 65% in size
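Reaction started by adding substrate (50 nM final) to 10 nM enzyme after 15 min room-temperature compound preincubation. Reads at 0 and 15 min, with data normalized and fitted to a four-parameter Hill equation.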
WRN helicase inh: inhibitors of human WRN helicase | WRN helicase unwinding, fluorescent forked duplex, kinetic | Potency, µM (series often up to 114 µM), without a hit: top-dose activity change, negative = inhibition, usual class: inhibitors | 0.46% of 360,000 active | AID 651768; note: potency is the fitted concentration of half-maximal effect; % is set by controls: 0 for no effect and ±100 for the full control effect; nearly all actives have a fitted effect of over 55% in size
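Kinetic fluorescence helicase assay: unwinding of a quenched forked DNA duplex (100 nM final) with 2 mM ATP final raises red fluorescence (525/598 nm). Compounds sat 15 min at room temperature with 20 nM WRN beforehand.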
VDR inh: blocks the human vitamin D receptor | P11473 | VDR-SRC2-3 peptide fluorescence polarization, 2 h | Potency, µM, without a hit: max response, negative = inhibition, usual class: inhibitors | 0.93% of 400,000 active | AID 504847; note: potency is the fitted concentration of half-maximal effect; % is set by controls: 0 for no effect and ±100 for the full control effect
Target sequence (P11473 whole entry, looked up): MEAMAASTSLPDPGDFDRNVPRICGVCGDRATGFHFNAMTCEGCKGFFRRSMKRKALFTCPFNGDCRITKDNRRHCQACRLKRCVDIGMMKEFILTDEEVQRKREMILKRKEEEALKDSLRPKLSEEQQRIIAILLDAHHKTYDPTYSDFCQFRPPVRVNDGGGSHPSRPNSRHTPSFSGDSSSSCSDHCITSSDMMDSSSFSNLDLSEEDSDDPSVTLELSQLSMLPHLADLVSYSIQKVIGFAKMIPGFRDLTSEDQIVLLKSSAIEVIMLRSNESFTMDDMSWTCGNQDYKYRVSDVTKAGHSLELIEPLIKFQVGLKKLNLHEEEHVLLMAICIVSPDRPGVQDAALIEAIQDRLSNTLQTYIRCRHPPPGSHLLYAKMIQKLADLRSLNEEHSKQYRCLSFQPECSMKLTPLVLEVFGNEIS
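Inhibition of the VDR/SRC2-3 peptide interaction is quantified by fluorescence polarization. Compounds (23 nl, pintool) incubate with the reagents for 2 hours at ambient room temperature.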
TCR activator: activators of T cell receptors. 330,000 tested, under 10 active. Potency, µM (highest dose often 9.22 µM), for the others: at the top dose activation of IL-2 secretion, most hits filed as activators. primary human leukocytes, anti-CD3, IL-2 HTRF, 48 h; note: % of control where 0% means no effect
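Compounds are tested in HTS on primary human leukocytes co-incubated with a-CD3 beads for 48 hr. IL-2 output is measured by time-resolved FRET.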
* = called active by the depositor; ? = inconclusive; . = not tested or not shown; [ ] = remark or other dose. Hits are enriched below; roughly 3.7% of the tested compounds scored in any of these assays. Unless noted, calls come from the whole dose curve; as a rule, active = well fitted curve in the direction sought with a large enough effect; inconclusive = small, poorly fitted or top-dose-only effect, or another doubt; inactive = no such curve, though single readings can be large; an effect the other way counts as inactive or inconclusive.

SMILES | PLK1 PBD inh | PI5P4Ka inh | FEN1 inh | WRN helicase inh | VDR inh | TCR activator
CN(N=O)c1ccc(O)c(O)c1 | . | . | . | . | 35.5µM* | .
CCCOC(=O)c1cc2c(cn1)[nH]c1ccccc12 | . | . | . | . | -13.9% | .
Cc1c(C(=O)N2CCC3(CC2)OCCO3)oc2ccc(S(=O)(=O)N3CCOCC3)cc12 | -10.3% | 0.8 | -11.2% | -0.4% | -2.4% | 1.7%
C[C@@H]1CO1 | . | . | . | . | -2.6% | .
CCOc1cccc(OCC)c2c(C)[n+](CC3CCCO3)c(C)c1-2 (centres undefined) | -15.9% | -15.2 | ? | -35.5% | -28.7% | -6.1%
NCC(N)C(=O)c1ccccc1 (centres undefined) | . | . | . | . | -10.4% | .
Cc1cc(/C=C2\C(=O)NC(=O)N(c3ccc(Cl)cc3)C2=O)c(C)n1-c1cccc(C(=O)O)c1 | 26.7µM* | ? | ? | ? | 8.3% | -1.1%
c1ccc2c(c1)[IH]c1ccccc1-2 | -17.8% | -0.9 | 50.1µM* | -7.7% | 12.9% | -2.3%
CCOP(=O)(OCC)O/C(=C/Cl)c1ccc(Cl)cc1Cl | . | . | . | . | 2.6% | .
CCOC(=O)c1ncc2[nH]c3ccc(OCc4ccccc4)cc3c2c1COC | . | . | . | . | -0.6% | .
COc1ccc(OC(=O)N(C)C[C@H]2OCc3cnnn3CCCC(=O)N([C@@H](C)CO)C[C@H]2C)cc1 | -6.5% | -1.2 | . | 5.7% | . | .
Cc1c(N=Nc2c(O)[nH]c(=S)[nH]c2=O)c(=O)n(-c2ccccc2)n1C | -18.0% | -12.4 | -0.6% | -11.7% | -25.3% | -4.6%[46.1 µM]
CC1=C(C(=O)O)N2C(=O)C(NC(=O)Cc3ccccc3)C2SC1 (centres undefined) | -6.9% | -1.7 | 6.0% | -5.0% | 28.7% | -3.4%
C/C(O)=C(/C#N)C(=O)Nc1cc(Br)ccc1Br | . | . | . | . | -28.0% | .
CN1C(=O)C(=Cc2ccc(N3CCCCCC3)cc2)C(=O)N(C)C1=O | 1.5µM* | -10.5 | ? | ? | 3.4% | 3.6%
CCCCn1c(N)c(C(=O)NCc2cccs2)c2nc3ccccc3nc21 | -10.4% | . | -21.8% | -7.5% | 89.1µM* | 5.0%
O=C(NC1CCCCC1)Oc1cc2oc(=O)sc2cc1Cl | 2.67µM* | -22.4 | 3.4% | ? | 31.6µM* | -6.0%
COc1cc(C(c2c(C)[nH]n(-c3ccccc3)c2=O)c2c(C)[nH]n(-c3ccccc3)c2=O)cc(OC)c1OC | 2.12µM* | . | ? | ? | ? | 11.4%
CN1C(=O)/C(=C/c2cccn2-c2ccc3ccccc3c2)C(=O)NC1=S | 0.532µM* | -77.8* | ? | -34.9%[57.1 µM] | 44.7µM* | -1.0%
CC1=NCCc2c1[nH]c1cc(O)ccc21 | 1.19µM* | -3.4 | ? | -28.0% | 13.3% | -16.5%
COCCn1c(-c2ccccc2)cc(C(=O)O)c1C | 23.8µM* | -14.3 | -2.3% | 1.2% | -6.3% | -3.0%
O=C(N/N=C/c1c(O)n(CCc2ccc(F)cc2)c(=O)[nH]c1=O)c1ccccc1 | -5.3% | -24.5 | 13.4% | 3.6% | -18.1% | -3.3%
NCC(=O)c1ccc2ccccc2c1 | . | . | 4.6% | . | . | .
CCC1OC2(C)C(O)C(/C=C/C=C/C=C/c3oc(=O)cc(OC)c3C)OC1(C)C2OC(C)=O (centres undefined) | . | . | . | . | 0.5% | .
Cc1cc(C)cc(N2C(=O)NC(=O)/C(=C\c3cccn3-c3ccc(Cl)cc3)C2=O)c1 | 1.19µM* | ? | 1.2% | -12.4%[57.1 µM] | -0.8% | -1.8%
SMILES | PLK1 PBD inh | PI5P4Ka inh | FEN1 inh | WRN helicase inh | VDR inh | TCR activator
O=C1NS(=O)c2cc([N+](=O)[O-])cc([N+](=O)[O-])c21 (centres undefined) | 23.8µM* | -24.2 | -8.7% | -5.5% | ? | -13.4%
CC1CC2CC(=O)C3CCCN4CCCC2[C@]34C1 (some centres undefined) | . | . | . | . | 3.2% | .
O=C(Oc1ccc([N+](=O)[O-])cc1)N1CCN(/[N+]([O-])=N/Oc2ccc([N+](=O)[O-])cc2[N+](=O)[O-])CC1 | . | . | -20.8% | . | . | .
Cc1ccc(-c2nnc(Nc3ccc(O)cc3)c3ccccc23)cc1S(=O)(=O)N1CCOCC1 | . | . | -24.4% | . | ? | .
Cc1cc(C)cc(N2C(=O)NC(=O)/C(=C\c3cccn3-c3ccccc3)C2=O)c1 | 2.12µM* | 0.1 | 4.3% | ? | -7.8% | -4.8%[46.1 µM]
CCCOc1ccc(C(=O)NC(=S)N2C[C@H]3C[C@H](C2)c2cccc(=O)n2C3)cc1 | 26.7µM* | ? | -2.3% | 7.5% | -18.3% | 1.1%
CCOC(=O)[C@]12Cc3cc(C)ccc3[C@H]1N(C1CCCCC1)C(=O)c1cc(OC)ccc12 | 2.38µM* | -10.7 | . | -4.0% | . | .
Nc1c(Br)cc2c3c(cccc13)-c1ccccc1-2 | -20.6% | 15.7 | -29.5% | ? | 28.2µM* | 16.6%
COc1ccc(-n2c(-c3ccccc3[N+](=O)[O-])nc3ccccc3c2=O)cc1 | 21.2µM* | -14.3 | 9.5% | ? | ? | 2.5%
CCOC(=O)[C@]12Cc3cc(C)ccc3[C@H]1N(C(C)C)C(=O)c1ccccc12 | 10.6µM* | -7.9 | . | -1.5% | . | .
O=C(N/N=C/c1c(O)n(Cc2ccccc2)c(=O)[nH]c1=O)c1ccccc1O | 0.5% | -69.9* | ? | ? | -15.4% | -1.5%[46.1 µM]
c1cc[n+]2c(c1)-c1cccc[n+]1CC2 | . | . | . | . | -0.3% | .
CCOC(=O)[C@]12Cc3ccccc3[C@H]1N(C)C(=O)c1cc(OC)ccc12 | 13.4µM* | -1.9 | . | 5.2% | . | .
c1ccc2c(c1)OC[C@@H](C1=NCCN1)O2 | . | . | . | . | -7.0% | .
CC(=O)OC1CC[C@@]2(C)C3CC(=O)[C@]4(C)C(C(C)=O)=CCC4C3CC[C@H]2C1 (some centres undefined) | . | . | . | . | 2µM* | .
CC(C)=CCCC(C)C1CC[C@@]2(C)C3=C(CC[C@@]12C)C1(C)CCC(O)C(C)(C)C1CC3 (some centres undefined) | . | . | . | . | 35.5µM* | .
CC(=O)CC(c1ccccc1[N+](=O)[O-])c1c(O)c2ccccc2oc1=O (centres undefined) | 5.8% | 1.9 | 7.9% | 8.1% | -19.7% | -0.7%
COc1ccc(C#Cc2ccc3c(c2)O[C@H](CN(C)C(C)=O)[C@H](C)CN([C@@H](C)CO)S3(=O)=O)cc1 | 23.8µM* | -12.2 | . | -4.1% | . | .
CCCCC/C=C\C/C=C\C/C=C\CCCCC(=O)NCCO | . | . | . | . | 1.3% | .
CCN(CC)c1ccc(/C=C/[N+](=O)[O-])cc1 | -0.4% | -4.3 | ? | -19.7% | 17.8µM* | -2.8%
C[C@H]1CO1 | . | . | . | . | -1.6% | .
OCC(Br)(Br)Br | . | . | . | . | 3.7% | .
N#Cc1cc2c(nc1SCC(=O)Nc1ccc(Cl)cc1)C1CCN2CC1 | -6.3% | . | -0.3% | -7.3% | -2.2% | -4.9%
